Source: PubChem
A selection: hits, their analogues and other compounds. The true share with any hit is near 4%.
LMP1 NFkB inh: EBV LMP1-driven NF-kappaB luciferase reporter inhibitors, primary screen, cell-based, luminescence, single point; LMP1-induced NF-kappaB luciferase reporter cells; 0.69% of 350,000 active; inhibition, % at 12.5 µM; in the data active = inhibition above about 41%; inconclusive = no clear call, values can overlap the other calls;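 note: 0% = neutral control wells and 100% = reference inhibitor control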
Statin myotox sup: suppressors of statin myotoxicity in C2C12 myotubes, primary screen, cell-based, single point, plate reader. C2C12 myotubes + simvastatin, ATP luminescence, 48 h; scaled: DMSO 0, geranylgeraniol control 100. rescue of ATP level, % at 7.49 µM. 0.78% of 330,000 active. AID 602340, 2012;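 active = mean ATP rescue above about 67%, or every replicate alone reaching that limit, limit read from the data, passing the limit was not always enough; inconclusive = no clear call, values can overlap the other calls; inactive = mean under the limit and some replicate under it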;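 note: myotubes were challenged with 10 µM simvastatin during compound exposure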
MITF act: activators of MITF-driven TRPM1 promoter reporter, primary screen, cell-based, SK-MEL-5, luciferase, single point; activation, % at 12.5 µM; 0.75% of 300,000 active; SK-MEL-5 TRPM1-promoter luciferase, 24 h; % of positive control, neutral wells = 0;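 active = mean activation of at least 80% with every replicate also reaching 80%; inconclusive = mean reaches 80% but some replicate falls short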;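 note: 0% = neutral control wells and 100% = parthenolide positive control wells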
Wnt bcat act: Wnt/beta-catenin pathway activators, primary screen, cell-based, plate reader, single point; Wnt/beta-catenin reporter cell assay, activator; 1.2% of 300,000 active; AID 743398, 2014; activation, % at 9.35 µM; in the data active = activation above about 30%, passing the limit was not always enough; inconclusive = no clear call, values can overlap the other calls;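 note: 0% = neutral control wells and 100% = positive control wells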
esBAF inh: Bmi1 luciferase reporter increase in mESCs, primary screen, esBAF inhibitor project, mouse ES cells, Bmi1 luciferase knock-in, single point | 24 h; 100% = twice the neutral-well signal | reporter increase, % at 12.5 µM | 2% of 350,000 active | AID 602393, 2012; in the data active = activation above about 40%; inconclusive = no clear call, values can overlap the other calls;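 note: 0% = median of the plate's neutral control wells and 100% = double that signal; a rise in the Bmi1 reporter signal indicates esBAF inhibition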
MITF TRPM1 inh: inhibitors of MITF-dependent TRPM1 promoter reporter, primary screen, cell-based, SK-MEL-5, single point, luciferase; SK-MEL-5 TRPM1 promoter luciferase, 24 h; AID 488899, 2010; 0.83% of 330,000 active; inhibition, % at 12.5 µM;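 active = mean inhibition across replicates of 60% or more, whatever share of single replicates reaches that level; inconclusive = some that reach 60%, reason not given; inactive = mean inhibition across replicates below 60%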
Starred values were filed as active, the others as inactive; ? = inconclusive; nt = not tested or not shown.

SMILES	LMP1 NFkB inh	Statin myotox sup	MITF act	Wnt bcat act	esBAF inh	MITF TRPM1 inh
O=C(CSc1nc2c(cnn2-c2ccccc2)c(=O)[nH]1)N1CCOCC1	11.6	142.4*	2.4	nt	-5.2	-2.0
COc1cccc(C(=O)NNC(=O)c2cccc3ccccc23)c1	-4.5	-5.1	23.1	-3.2	17.0	-24.3
CS(=O)(=O)NN1C(=O)c2ccccc2NC1c1cc2ccccc2nc1Cl (configuration not stated)	-1.2	18.3	5.2	52.1*	89.3*	0.2
C[C@H](CO)N1C[C@H](C)[C@H](CN(C)C(=O)Nc2ccc(F)cc2)OCCCC[C@H](C)Oc2ccc(NC(=O)c3ccccc3)cc2C1=O	nt	nt	nt	nt	-2.1	nt
CN(C(=O)Nc1ccccc1)C1CCS(=O)(=O)C1 (configuration not stated)	-0.2	9.3	-3.0	-4.3	-0.8	1.0
Cc1cc(C(=O)Nc2sc3c(c2C#N)CCC(C)C3)cs1 (configuration not stated)	-40.2	-57.9	67.8	29.6	51.6*	-65.5
COCCCN(C(C)=O)c1nc(-c2ccccc2)cs1	-12.5	-0.9	41.5	4.9	46.0*	-37.9
Cc1cc(N2CCCC2)ccc1/C=C1\NC(=S)N(C)C1=O	-22.3	-4.9	78.8	53.5*	85.2*	-76.1
Clc1ccc(-c2csc(-c3ccno3)n2)cc1	-8.3	nt	29.0	-0.3	nt	-32.0
COc1ccc(C(=O)Nc2ccccc2C(=O)Nc2ccccc2)cc1	-31.0	-8.6	nt	25.8	46.0*	nt
CC(C)N(Cc1nccn1C)C(=O)CCc1nnc(CCCc2ccccc2)o1	-16.9	nt	56.4	69.0*	nt	-57.0
CC(=O)c1c(C)[nH]c(C(=O)OCC(=O)c2c[nH]c3ccccc23)c1C	-22.8	8.2	6.1	17.2	53.0*	-6.3
COc1ccc(-c2csc(NC(=O)c3ccccc3C(=O)O)n2)cc1	-2.4	nt	3.8	-5.0	nt	-3.2
CO[C@@]12[C@@H]3N[C@@H]3CN1C1=C(C(=O)C(N)=C(C)C1=O)[C@@H]2COC(N)=O	61.6*	nt	nt	-3.7	nt	58.1
Cc1ccc(-n2nc3c(n2)/C(=N/O)CC/C3=N\O)cc1	-19.3	-55.2	24.5	42.6*	20.6	-25.8
Nc1nc(-c2ccc3c(c2)OCCO3)cs1	-17.0	5.9	?	nt	50.5*	-74.8
CCC1(C)Cc2c(sc3[nH]c(=O)[nH]c(=O)c23)CS1 (configuration not stated)	19.7	99.7*	-4.7	-2.2	-8.9	6.6
C/C=C(\C)C(=O)OC(C)(C)[C@@H]1Cc2cc3ccc(=O)oc3cc2O1	-4.9	-5.6	9.4	1.2	-4.6	-10.6
O=C(c1cc(-c2ccc(Cl)cc2Cl)on1)N1CCOCC1	25.6	-8.5	-9.9	8.2	-49.2	6.3
O=C(O)CCCN1C(=O)/C(=C\C(Cl)=C\c2ccccc2)SC1=S	-27.1	9.3	-65.8	0.4	-2.3	66.3*
CC(=O)Nc1ccc(C(=O)COC(=O)c2c(C)noc2C)c(F)c1	1.4	-4.5	nt	7.8	10.7	nt
O=C(NC(=S)NCc1ccccc1)c1ccccc1	9.7	nt	-103.5	0.9	nt	104.3*
CN(C)c1ccc(Cc2cc3c(O)ccc(O)c3cc(Cc3ccc(N(C)C)cc3)c2=O)cc1	-10.1	nt	-34.9	-0.7	nt	37.5
CCn1c(O)c(/C=C2\C=Nc3ccccc32)sc1=Nc1ccc(C)cc1	12.5	-2.6	-6.2	-6.6	3.8	11.8
CCC(=O)Nc1cc(=O)[nH]c2nc(-c3ccc(Cl)cc3)nn12	-7.0	-7.8	4.5	39.3*	1.5	-4.2
SMILES	LMP1 NFkB inh	Statin myotox sup	MITF act	Wnt bcat act	esBAF inh	MITF TRPM1 inh
CN(C)c1ccc(N=Nc2cccc3ccoc23)cc1	-31.9	-9.4	59.5	?	?	-53.3
Cc1csc(SCc2nnc(-c3ccccc3Br)o2)n1	-45.0	-2.5	66.6	nt	43.6	-60.8
CCCCNC(=O)N(C)c1nc2ccccc2s1	-30.8	0.6	52.2	4.8	63.5*	-45.7
CC(=O)c1cccc(S(=O)(=O)NC(C)C2CC3CCC2C3)c1 (configuration not stated)	10.7	5.5	-5.4	-2.0	1.8	4.6
COc1ccc(C(=O)Nc2cccc(OC(=O)c3ccco3)c2)cc1	-14.2	1.4	110.1*	27.9	10.9	-113.6
CCC(=O)NC(c1ccc(C)cc1)c1cc(Cl)c2cccnc2c1O (configuration not stated)	43.0*	2.7	-2.1	nt	-73.0	4.2
COc1ccccc1-c1cnn2c(NC3CCCC3)cc(C)nc12	-17.0	-22.4	139.9*	25.0	61.8*	-131.4
COc1cccc(CNC(=O)c2cccc(S(=O)(=O)N3CCN(Cc4ccccc4)CC3)c2)c1	2.4	-11.0	0.1	2.2	4.0	0.7
Cc1ccc(S(=O)(=O)N(c2nc(NC(C)C)nc(NC(C)C)n2)n2cnnc2)cc1	-0.1	nt	-2.3	0.7	nt	1.7
CCN(CC(=O)Nc1ccccc1OC)C(=O)CCc1ccccc1	2.8	7.0	-6.1	0.9	-4.2	7.6
O=Cc1[nH]c2ccccc2c1N(C(=O)CCl)c1ccc([N+](=O)[O-])cc1	-11.2	nt	nt	2.7	nt	-3.4
O=C1/C(=C/c2ccc(N3CCCC3)cc2)NC(=S)N1C1CC1	-24.0	-32.4	55.4	nt	48.4*	-53.8
O=c1cc(-c2ccccc2F)oc2ccccc12	-14.6	4.8	nt	47.0*	57.6*	-37.7
Nc1nc(CSC(=S)N2CCOCC2)nc(Nc2ccc(F)cc2)n1	-20.0	-1.7	28.1	7.3	66.0*	-27.4
OCCn1c(-c2ccc(F)cc2)csc1=Nc1ccccc1	15.9	nt	4.0	6.5	nt	-8.1
Cc1ccc(-c2noc(-c3ccccc3F)n2)cc1	-34.6	-6.0	12.1	57.1*	-15.5	-17.7
CCN(C(=O)CSc1nnc(NCc2ccccc2)s1)C1CCS(=O)(=O)C1 (configuration not stated)	-2.6	-0.6	3.2	-3.0	-6.5	0.4
COc1ccc(/C(O)=C2/C(=O)C(=O)N(c3ccccn3)C2c2ccc(F)cc2)cc1 (configuration not stated)	-2.3	2.8	83.6*	1.1	22.8	-82.5
O=c1[nH]c(SCc2nc3c(cnn3-c3ccccc3)c(=O)[nH]2)nc2ccccc12	-10.6	-2.3	19.9	-1.7	44.5*	-17.0
COc1ccc(CCNC(=O)c2ccc(CN3CCC(Cc4ccccc4)CC3)cc2)cc1OC	5.4	nt	5.8	-0.9	nt	0.9
COc1ccc(-c2cn(Cc3ccc(C)cc3)nn2)cc1	-4.9	3.3	85.7*	29.1	79.0*	-87.1
CCN1/C(=C/C=C/c2sc3ccccc3[n+]2CC)Sc2ccccc21	50.2*	-163.3	-97.9	nt	-69.9	98.9*
